Screening results (PubChem)
Sfp inh – Sfp phosphopantetheinyl transferase inhibition; Potency, µM, usual class: inhibitors; Biochemical Sfp PPTase activity, qHTS; hit rate 3.5% among 310,000; AID 1490;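 also: the enzyme is Sfp with the accession as filed and its product quenches rhodamine fluorescence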
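Reaction rates are the 30-min fluorescence difference (ex 525, em 598 nm) in wells containing 15 nM Sfp, 5 uM rhodamine-CoA and 12.5 uM BHQ-2-YbbR at pH 7.6 with 10 mM MgCl2.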
JMJD2A Tudor – inhibitors of human JMJD2A Tudor domain. hit rate 4.4% among 390,000. Potency, µM (series often up to 114 µM), actives largely listed as inhibitors. AlphaScreen JMJD2A-Tudor / H3K4me3 peptide binding. AID 504339; also: nearly all actives have a fitted effect of over 50% in size
BAZ2B block – BAZ2B (human) inhibition; Q9UIF8; AlphaScreen BAZ2B-H3K14Ac peptide displacement; Potency, µM (doses to about 114 µM), actives largely listed as inhibitors; hit rate 4.4% among 360,000; AID 504333; also: nearly all actives have a fitted effect of over 60% in size
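BAZ2B 50 nM plus b-H3(5-23)K14Ac 50 nM, PBS pH 7.4/0.01% Tween-20, 30 min RT; compound added (max 110 uM), 30 min RT; streptavidin donor/Ni-chelate acceptor beads 10 ug/mL final, 20 min dark; AlphaScreen read.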
G9a block – inhibitors of human histone lysine methyltransferase G9a; Potency, µM (series often up to 102 µM), most hits filed as inhibitors; G9a H3K9 monomethylation, AlphaScreen, 2 h; hit rate 8.8% among 350,000; Q96KQ7; also: nearly all actives have a fitted effect of over 75% in size
Target sequence (Q96KQ7 913-1193 limits assumed): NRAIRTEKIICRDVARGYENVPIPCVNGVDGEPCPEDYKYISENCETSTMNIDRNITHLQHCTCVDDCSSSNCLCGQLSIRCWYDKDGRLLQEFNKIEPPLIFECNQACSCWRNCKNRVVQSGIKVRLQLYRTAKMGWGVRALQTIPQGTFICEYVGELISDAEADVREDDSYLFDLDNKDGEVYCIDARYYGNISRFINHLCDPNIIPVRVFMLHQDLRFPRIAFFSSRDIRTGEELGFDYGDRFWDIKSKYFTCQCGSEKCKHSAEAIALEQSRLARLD
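Readings reflect AlphaScreen signal from monomethyl-H3K9 antibody detection. HMT at 20 nM; substrate b-H3K9 500 nM; cofactor SAM 20 uM; 2 h RT reaction; compounds tested as titrations in qHTS with 15 min preincubation.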
HP1b chromo inh – inhibitors of HP1-beta chromodomain binding to methylated histone tails. hit rate 0.56% among 390,000. Potency, µM (doses to about 114 µM), actives largely listed as inhibitors. AlphaScreen HP1-beta / biotin-H3K9me3 peptide binding; also: nearly all actives have a fitted effect of over 70% in size
Target sequence (P83916 whole entry, looked up): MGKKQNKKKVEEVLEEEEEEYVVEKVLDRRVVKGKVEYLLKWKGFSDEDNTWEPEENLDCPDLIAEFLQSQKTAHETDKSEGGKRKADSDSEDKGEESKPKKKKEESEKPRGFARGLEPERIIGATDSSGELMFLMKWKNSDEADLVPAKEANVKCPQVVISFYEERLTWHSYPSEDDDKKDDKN
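HP1-beta protein (50 nM final) preincubated 30 min at room temperature with biotinylated H3(1-18)K9me3 peptide (50 nM) in PBS pH 7.4, 0.01% Tween-20, then compound added for 30 min. AlphaScreen streptavidin donor/nickel chelate acceptor beads (10 ug/mL final), 30 min dark, luminescence read.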
A number is an active result; . = inactive; ? = inconclusive; / = no result given; ! = not confirmed by another sample; [ ] = another dose, or the depositor's remark. A selection: hits, their analogues and other compounds. The true share with any hit is near 12%. Calls follow the shape of the dose curve; as a rule, active = well fitted curve in the direction sought with a large enough effect; inconclusive = small, poorly fitted or top-dose-only effect, or another doubt; inactive = no such curve, though single readings can be large; an effect the other way counts as inactive or inconclusive.

SMILES | Sfp inh | JMJD2A Tudor | BAZ2B block | G9a block | HP1b chromo inh
CCOC(=O)N1CCN(c2ccc(O)cc2)CC1 | ? | 35µM | . | 2.8µM | .
CSc1cccc(NC(=O)C2C3C=CC4(O3)C2C(=O)N(CCN2CCOCC2)C4C(=O)NC2CCCCC2)c1 (centres undefined) | . | . | . | 50.1µM | .
CCC(C(=O)Nc1ccccc1OC)n1nc(C)c2sc3ccccc3c2c1=O (centres undefined) | / | . | . | ? | .
O=C(NC1CC1)c1ccc(NC(=O)C2CCCCC2)cc1 | / | . | / | / | .
Cc1cc(-c2nc(C)c(C(=O)NNS(=O)(=O)c3cccc(C(F)(F)F)c3)s2)no1 | . | . | . | / | .
COc1ccc(N2CCN(C(=O)C3Cc4ccccc4CN3C(=O)c3ccccc3)CC2)cc1 (centres undefined) | . | . | ? | 50µM | .
Cc1ccc(CSCC(=O)Nc2cc(S(=O)(=O)N3CCOCC3)ccc2OC(C)C)cc1 | / | . | ? | 50µM | .
CCc1ccc(OCC2c3cc(OC)c(OC)cc3CCN2C(=O)Cc2ccc(OC)c(OC)c2)cc1 (centres undefined) | / | ? | ? | . | ?
COc1ccc(N2CC(C)Cn3c2nc2c3c(=O)n(Cc3ccc(C)cc3)c(=O)n2C)c(OC)c1 (centres undefined) | . | ? | / | 35.5µM | .
CCOc1ccc(CCNC(=O)CCCc2nnc3n(CC)c(=O)c4sccc4n23)cc1OCC | / | . | . | . | .
CCOC(=O)c1sc2nc(CSc3nc4ccccc4n3CC)[nH]c(=O)c2c1C | . | . | . | . | .
CCOc1ccc(-n2c(N)c(C(=O)NCc3ccco3)sc2=S)cc1 | 13µM | . | . | ? | .
CC(=O)Nc1nc(C)cs1 | . | . | . | . | .
CCOc1nc2ccccc2cc1/C=C/C(=O)O | . | . | . | 50µM | .
CCN1CCc2c(sc(NC(=S)NC(=O)c3ccco3)c2C(N)=O)C1 | 22µM | ? | . | 20µM | ?
CCN(CC)CCNC(=O)c1ccc(NC(C)=O)cc1 | . | . | . | . | .
CCN1CCN(CCCNC(=O)c2ccc(/C=C3/Oc4ccccc4N(Cc4cccc(C)c4)C3=O)cc2)CC1 | 40µM | ? | . | .[0.0925 µM] | .
Cc1cc(=O)[nH]c(N/N=C/c2cccc(Br)c2)n1 | ? | . | . | .[0.501 µM] | .
Cc1cccc(NC(=O)c2nc[nH]c2C(=O)N2CCN(c3ccccc3)CC2)c1 | / | . | / | / | .
Nn1c(SCC(=O)NCCCc2ccccc2)nnc1-c1cccnc1 | . | . | . | 50µM | .
Cc1cccc(N2CC(C(=O)Nc3ccc(N4CCOCC4)cc3)CC2=O)c1C (centres undefined) | / | . | / | / | .
O=C(CC1C(=O)NCCN1Cc1ccc(F)cc1Cl)NC1CCCCCCC1 (centres undefined) | . | . | . | 45µM | .
Cc1ccccc1C(=O)Nc1nc2nc(C)c(C)c(=O)n2[nH]1 | / | . | . | . | .
CCc1cc(Cn2nc(-c3ccccc3)cc2C(=O)NCc2cccs2)on1 | / | . | . | .[2.33 µM] | .
CC1CC(=O)c2c(cc3c(-c4c(O)cc(O)c5c(O)c6c(cc45)OC(C)CC6=O)c(O)cc(O)c3c2O)O1 (centres undefined) | . | 45µM | 40µM | ? | ?
SMILES | Sfp inh | JMJD2A Tudor | BAZ2B block | G9a block | HP1b chromo inh
Cc1ccc(CC(=O)O/N=C(\N)c2ccncc2)cc1 | . | . | . | / | .
O=C(CCS(=O)(=O)Cc1ccccc1)N1CCN(Cc2ccccc2)CC1 | . | . | . | 50.1µM | .
COCCn1c(=O)c(-c2cc(F)cc(F)c2)nc2cnc(N3CCOCC3)nc21 | . | / | / | .[0.501 µM] | /
CCCCCC(O)CCc1n[nH]c(=S)n1-c1ccccc1 (centres undefined) | . | 20µM | . | 8.9µM | .
CCOC(=O)C(Sc1cc(C)nc(N)n1)C(C)=O (centres undefined) | 56.2µM | 56.2µM | . | 17.8µM | .
CCN(C(=O)c1sc2nc3n(c(=O)c2c1C)CCCCC3)c1ccc(OC)cc1 | / | 79µM | 35µM | 5.6µM | .
O=C(Cc1ccc2c(c1)OCCO2)c1c(O)cc(O)cc1O | . | ? | . | . | .
Cc1nonc1NC(=O)CSc1ccc(-c2ccccc2)nn1 | . | . | . | . | .
CC1(C)Cc2nc3sc(C(=O)NCCO)c(N)c3cc2CO1 | ? | . | . | 11µM | .
CCOC(=O)[C@H]1O[C@@H]1C(=O)N[C@@H](CC(C)C)C(=O)NCCC(C)C | . | . | . | . | .
CN1C=CC=C/C1=C1\SC(=S)N(N)C1=O | . | . | . | 28.2µM | .
O=C(NCc1ccccc1)c1cccnc1 | . | . | . | ? | .
Cc1ccc([N+](=O)[O-])cc1S(=O)(=O)N1CCCC1 | . | . | . | ? | .
O=[N+]([O-])c1ccccc1CNc1ccc(F)c(Cl)c1 | . | ? | 50µM | ? | .
CCOc1ccccc1OCCCNCc1ccco1 | . | 28.2µM | . | ? | ?
N#CC(c1ccccc1)c1cccc(Cl)n1 (centres undefined) | . | . | . | . | .
O=C(O)CC/C(=N\NC(=O)c1ccccc1)c1cccs1 | . | . | . | . | .
CCOCCCn1c(=S)[nH]c2cc(C(=O)N3CCC(C(N)=O)(N4CCCCC4)CC3)ccc2c1=O | . | 22µM | . | ? | .
COc1ccccc1NC(=O)CCN1C(=O)c2ccccc2C1=O | . | . | . | 79µM | .
O=C(Nc1ccc(NC(=O)C2CCCCC2)nc1)c1ccccn1 | . | ? | ? | 28µM | .
CCOC(=O)c1ccc(NC(=O)CCc2c(C)n(CC)c3cc(-c4ccccc4OC)nn3c2=O)cc1 | / | . | . | . | .
Cn1cc(/C=N/Nc2ccccc2)c2ccccc21 | . | 50.1µM | 39.8µM | 12.6µM | ?
CCOc1ccccc1NC(=S)N1CCN(c2ccc(O)cc2)CC1 | . | ? | . | 35µM | .
Cc1nc(N2CCCC2)ncc1C(=O)N1CCN(c2ccccc2F)CC1 | / | . | . | .[12.7 µM] | .
COc1cc(C)ccc1OCCCCN1CC(C)OC(C)C1 (centres undefined) | . | 35µM | 50µM | 8.9µM | ?
SMILES | Sfp inh | JMJD2A Tudor | BAZ2B block | G9a block | HP1b chromo inh
CCOC(=O)c1ccc(-c2ccc(CO)o2)cc1 | . | . | . | 45µM | .
COc1ccc(NC(=O)Nc2sc(NS(=O)(=O)c3ccccc3)nc2C)cc1 | 44.7µM | . | . | 50.1µM | .
O=C(COC(=O)c1cn(-c2ccccc2)nc1-c1ccccc1)c1ccc([N+](=O)[O-])cc1 | . | / | ? | 2.51µM | /
C/C(=N\Nc1ccc(S(N)(=O)=O)cc1[N+](=O)[O-])c1cccnc1 | . | . | . | . | .
CCN(CC(=O)Nc1c(F)cccc1F)C(=O)C1CC1 | / | . | . | . | .
CC[C@@H](C)[C@H](NC(=O)OC(C)(C)C)c1nnc(S(=O)(=O)Cc2cc(C)ccc2C)o1 | ? | . | . | 79µM | .
Cc1ccc(NC(=S)NC(=O)Cc2ccccc2)c(O)c1 | . | . | . | . | .
O=c1c2c(-c3ccc([N+](=O)[O-])cc3)csc2nc2n1CCCCC2 | . | ? | ? | 35µM | ?
CCc1ccccc1NC(=O)c1ccc2c(SCC(=O)O)c3c(nc2c1)CCC3 | / | . | . | . | .
COc1ccc(CNC(=O)COC(=O)c2cncc(Br)c2)cc1 | . | . | . | 40µM | .
